According to PubChem BioAssay (EPA / NIEHS):
Inconclusive results are not listed. Active and inactive are the calls of the source. How the source made its calls: active means hit-call score of the fitted dose curve at least 0.9, where 1 is the maximum; inconclusive means response in the unintended direction; inactive means score below 0.9.

These compounds were tested on ABC Transporter (ABCB11), ABCB11 (gene 8647) (assay: CLD_ABCB11_6hr: CellzDirect (CLD) Gene Expression Assay for ABC Transporter (ABCB11) at 6 hours (AID 2283675);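 further: hits raise ABCB11 mRNA level so AC50 marks induction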).
Method: CLD_6hr is a cell-based, multiplexed-readout assay that uses hepatocyte, a human liver primary cell, with measurements taken at 6 hours after chemical dosing in a 96-well plate.CLD_ABCB11_6hr is one of 16 assay component(s) measured or calculated from the CLD_6hr assay. It is designed to make measurements of mRNA induction, a form of inducible reporter, as detected with chemiluminescence signals by Quantitative Nuclease Protection Assay (qNPA) technology.Data from the assay component CLD_ABCB11_6hr was analyzed at the endpoint, CLD_ABCB11_6hr, in the positive analysis fitting direction relative to DMSO as the negative control and baseline of activity. Using a type of inducible reporter, gain-of-signal activity can be used to understand changes in the reporter gene as they relate to the gene ABCB11. Furthermore, this assay endpoint can be referred to as a primary readout. To generalize the intended target to other relatable targets, this assay endpoint is annotated to the transporter intended target family, where subfamily is ABC transporter.
Human hepatocyte cultures were treated daily for two consecutive days with fresh dosing solutions containing appropriate concentrations of the 320 ToxCast chemicals (chemical identities were blinded to CellzDirect and other ToxCast collaborators), vehicle control (0.2% DMSO), and positive control inducers as summarized in Table 1. Due to the large number of treatment groups and chemicals examined, the ToxCast chemicals were divided into two groups (spanning two independent cultures of hepatocytes from separate donor preparations (Hu778: ToxCast plates 1 and 2; Hu776: ToxCast plates 3 and 4). Each preparation of human hepatocyte cultures was treated with respective vehicle control, medium only control, set of six positive controls/reference chemicals for the five hepatic receptor pathways, and a subset of eight of the ToxCast chemicals (indoxacarb, pyrithiobac-sodium, norflurazon, cyhalofop-butyl, methomyl, thiram, acetochlor, and propiconazole). These replicate data, coupled with internal replicates designed within the blinded ToxCast chemical library, provided additional data to evaluate interindividual differences between hepatocyte preparations and their potential impact on chemical profiles.Cell morphology and integrity were evaluated using phase-contrast microscopy as an indicator of hepatocyte cell health (Tyson & Green, 1987). Cultures for each treatment group (i.e., media, vehicle [0.2% DMSO], positive control inducers [multiple concentrations], and the ToxCast chemicals [multiple concentrations]) were observed and cell morphology was assessed relative to vehicle control cultures at each harvest time point (0, 6, 24, or 48 h). […] Images were evaluated at the conclusion of the study to assess changes in cell integrity and account for the effects of chemical exposure on uncharacteristic changes in concentration-dependent gene expression profiles. The results from these determinations of apparent cytotoxicity were annotated (yes/no) alongside the corresponding qNPA data for reference.At the conclusion of each treatment period, hepatocyte cultures (96-well) were washed with 1 volume of HBSS, lysed by addition of 25 ul ArrayPlate lysis buffer (HTG, Tucson, AZ), and 70 ul/well of Denaturation Oil, denatured by incubation at 95C for 10 min, and frozen at approximately -70C until analysis by nuclease protection assay (qNPA) (Roberts et al., 2007). For qNPA analysis, cell lysates were thawed at 50C for approximately 30 min, qNPA probes were added, and samples were incubated at 95C for 10 min to begin the detection process by denaturing the target RNA, dissociating the duplexes and secondary structure hybridization. At the conclusion of the hybridization period, S1 nuclease reagent was added to each sample to digest all nonprotected nucleotides at 50C for 60-90 min. […]

SMILES	outcome	AC50
CCOC(=O)COc1cc(-c2nn(C)c(OC(F)F)c2Cl)c(F)cc1Cl	inactive	–
CCCOCC(=Nc1ccc(Cl)cc1C(F)(F)F)n1ccnc1	inactive	–
CCOP(=O)(OCC)Oc1cc(C)nc(C(C)C)n1	inactive	–
CNc1cnn(-c2cccc(C(F)(F)F)c2)c(=O)c1Cl	inactive	–
CN1COCN(Cc2cnc(Cl)s2)C1=N[N+](=O)[O-]	inactive	–
CC(C)N(C(=O)SCC(Cl)=C(Cl)Cl)C(C)C	inactive	–
S=C1NCCN1	inactive	–
CN(C)NC(=O)CCC(=O)O	inactive	–
CCc1cnc(C2=NC(C)(C(C)C)C(=O)N2)c(C(=O)O)c1 (stereo not given)	inactive	–
O=c1ccc(=O)[nH][nH]1	inactive	–
CCOP(=S)(OCC)Oc1ccc2c(C)c(Cl)c(=O)oc2c1	inactive	–
CC(Oc1cccc(Cl)c1)C(=O)O (stereo not given)	inactive	–
Nc1nc(N)nc(NC2CC2)n1	inactive	–
CC1(C(=O)Nc2ccc(O)c(Cl)c2Cl)CCCCC1	inactive	–
CC[C@H](C)[C@H]1O[C@]2(C=C[C@@H]1C)C[C@@H]1C[C@@H](C/C=C(\C)[C@@H](O[C@H]3C[C@H](OC)[C@@H](O[C@H]4C[C@H](OC)[C@@H](NC)[C@H](C)O4)[C@H](C)O3)[C@@H](C)/C=C/C=C3\CO[C@@H]4[C@H](O)C(C)=C[C@@H](C(=O)O1)[C@]34O)O2	inactive	–
C[N+]1(C)CCCCC1	inactive	–
CC(COc1ccc(Oc2ccccc2)cc1)Oc1ccccn1 (stereo not given)	inactive	–
N#CSCSC#N	inactive	–
CCCCOC(=O)c1ccccc1C(=O)O	inactive	–
CCC(=O)Nc1ccc(Cl)c(Cl)c1	inactive	–

SMILES	outcome	AC50
COP(=O)(OC)SCn1c(=O)oc2cc(Cl)cnc21	inactive	–
CC(C)[C@H](C(=O)O[C@H](C#N)c1cccc(Oc2ccccc2)c1)c1ccc(Cl)cc1	inactive	–
O=C(O)c1cc(Oc2ccc(C(F)(F)F)cc2Cl)ccc1[N+](=O)[O-]	inactive	–
CCOP(=S)(OCC)OC(Cl)C(Cl)(Cl)Cl (stereo not given)	inactive	–
CCOC(=O)CC(SP(=O)(OC)OC)C(=O)OCC (stereo not given)	inactive	–
CCC(CC)Nc1c([N+](=O)[O-])cc(C)c(C)c1[N+](=O)[O-]	inactive	–
CC(C1CC1)C(O)(Cn1cncn1)c1ccc(Cl)cc1 (stereo not given)	inactive	–
COc1cccc(C(=O)NN(C(=O)c2cc(C)cc(C)c2)C(C)(C)C)c1C	inactive	–
CCOP(=S)(Oc1cnc(C(C)(C)C)nc1)OC(C)C (stereo not given)	–	27.4 µM (active)
CON=C(C(=O)OC)c1ccccc1CON=C(C)c1cccc(C(F)(F)F)c1	inactive	–
CCOP(=O)(SC(C)CC)N1CCSC1=O (stereo not given)	inactive	–
C[Si](Cn1cncn1)(c1ccc(F)cc1)c1ccc(F)cc1	inactive	–
C#CCC1=C(C)C(OC(=O)C2C(C=C(C)C)C2(C)C)CC1=O (stereo not given)	inactive	–
CCc1cccc(CC)c1N(COC)C(=O)CCl	inactive	–
CNC(=O)ON=C(C)SC	inactive	–
COP(=O)(OC)C(O)C(Cl)(Cl)Cl (stereo not given)	inactive	–
COP(=O)(OC)OC(Br)C(Cl)(Cl)Br (stereo not given)	inactive	–
CCNc1nc(Cl)nc(NC(C)(C)C#N)n1	inactive	–
Nc1c(Cl)cc([N+](=O)[O-])cc1Cl	inactive	–
O=[N+]([O-])c1cc(C(F)(F)F)c(Cl)c([N+](=O)[O-])c1Nc1ncc(C(F)(F)F)cc1Cl	inactive	–
